Six molecules from PubChem BioAssay (NCATS) can be followed below.

Each structure is given as a SMILES string. Several values for one entry are separate records, joined by “and”; a condition that tells them apart may be missing. Equal values may be shown once. Inconclusive results are not listed. Activity calls are given as the source filed them. Unless noted, the call rests on the fitted dose curve.

In test [1] the target is Bile acid receptor (Homo sapiens) (UniProt Q96RI1). Briefly: qHTS assay for small molecule antagonists of farnesoid X receptor signaling (AID 588526). Further: potency means the concentration at half of the fitted maximal effect. The procedure, abridged:
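Concentration-response titrations were fitted to the Hill equation for half-maximal inhibition and maximal response, with data normalised to 50 uM chenodeoxycholic acid and DMSO control wells. Cells: FXR-UAS-bla HEK293T, dialyzed FBS.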

For test [2] the target is unchanged. Kind of test: qHTS assay for small molecule agonists of farnesoid X receptor signaling (AID 588527).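 Further: series mostly up to about 77 µM; 0% = vehicle basal and 100% = reference agonist.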 The settings on record: HEK293T FXR-UAS-bla, beta-lactamase ratio, 16 h; activation: stronger effect = higher value. The method in brief: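 Read-out: beta-lactamase reporter fluorescence with CCF4 substrate in GeneBLAzer FXR-UAS-bla HEK293T cells, after 16 h compound exposure at 37 C. Response scaled between DMSO basal (0%) and chenodeoxycholic acid at 100 uM (100%).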
For orientation: In qHTS, concentration-response curves come from the screen itself.

In test [3] the target is Peroxisome proliferator-activated receptor delta (Homo sapiens) (UniProt Q03181). Kind of test: qHTS assay for small molecule agonists of peroxisome proliferator-activated receptor delta signaling (AID 588534).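 Further: 0% = DMSO basal wells and 100% = positive control agonist at 10 µM.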 The method in brief: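 Agonist-mode beta-lactamase reporter readout (CCF4 dye, 2 h at RT) after 18 h at 37 °C exposure to a titration; Hill-equation fitting gave EC50 and maximal response.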

In test [4] the target is Vitamin D3 receptor (Homo sapiens) (UniProt P11473). Kind of test: qHTS assay for small molecule antagonists of vitamin D receptor signaling (AID 588541).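 Further: receptor activated by calcitriol during compound treatment; series mostly up to about 77 µM; on the % scale 0 is the no-effect control and ±100 the full control effect.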 The method in brief: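 VDR-UAS-bla HEK293T cells (2000/well, 2% charcoal-stripped FBS) were treated with titrated compounds plus 1-alpha,25-dihydroxyvitamin D3 (50 nM or 3 nM final) for 16 h at 37 C. CCF4 beta-lactamase fluorescence was read; Hill fits gave IC50.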

Test [5] shares this target. Briefly: qHTS assay for small molecule agonists of vitamin D receptor signaling (AID 588543).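 Further: 0% = DMSO basal and 100% = reference agonist control.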 The procedure, abridged:
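Measured: β-lactamase reporter activity (CCF4, 405 nm excitation, 460/530 nm emission) in HEK293T VDR-UAS-bla cells after 16 h compound exposure at 37 °C. Normalization against 50 nM 1α,25-dihydroxyvitamin D3 and DMSO; Hill-fit EC50.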

Test [6] is described as follows: qHTS assay for small molecule antagonists of retinoid X receptor alpha signaling (AID 588546; active means well fitted inhibition curve with a large enough effect in the signal ratio, with a control signal flat, not every such curve was filed as active; the % refers to the signal ratio;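 further: cells stimulated with 9-cis-retinoic acid as agonist; on the % scale 0 is the no-effect control and ±100 the full control effect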). As to conditions: HEK293T RXRa-UAS-bla, beta-lactamase ratio, antagonist mode; measured here: W530 green channel, cytotoxicity proxy. The method in brief: (§1)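 Beta-lactamase reporter inhibition, read as CCF4 fluorescence ratio (ex 405, em 460/530 nm) after 2 h at RT. HEK293T UAS-bla cells, 2500/well, were stimulated with 9-cis-RA at 500 or 100 nM final alongside test compound for 18 h at 37 C.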

In test [7] the target is Retinoic acid receptor RXR-alpha (Homo sapiens) (UniProt P19793). The description is as above. The settings on record: HEK293T RXRa-UAS-bla, beta-lactamase ratio, antagonist mode. The procedure, abridged:
as §1

Test [8] addresses Thyroid hormone receptor beta (Homo sapiens) (UniProt P10828). Briefly: qHTS assay for small molecule antagonists of thyroid hormone receptor beta signaling (AID 588547; active means well fitted inhibition curve with a large enough effect in the signal ratio, with a control signal flat, not every such curve was filed as active; the % refers to the signal ratio;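 further: cells stimulated with 0.4 nM T3 agonist during compound exposure; series mostly up to about 77 µM; on the % scale 0 is the no-effect control and ±100 the full control effect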). The settings on record: TR-UAS-bla HEK293, beta-lactamase ratio, antagonist mode, 18 h. The procedure, abridged:
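TR-UAS-bla GripTite HEK293 cells in 2% charcoal/dextran FBS medium were preincubated 4 h at 37 C, given compound (0.59 nM to 92 uM) plus 0.4 nM T3 (final) for 18 h, then CCF4 for 2 h at RT; Hill fit gave IC50.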

Test [9] can be described thus: qHTS assay for small molecule agonists of the antioxidant response element (ARE) signaling pathway (AID 651741; active means well fitted activation curve with a large enough effect in the signal ratio; the % refers to the signal ratio; further: potency means the concentration at half of the fitted maximal effect; on activation: % of control where 0% means no effect). The procedure, abridged: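 Reporter: beta-lactamase under ARE, stably in HepG2. Exposure: 16 h, 37 C, compounds delivered in DMSO by pin tool after 5 h cell preincubation. Readout: FRET substrate fluorescence after 2 h at RT.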
Test [10] is described as follows: qHTS assay for small molecule activators of the p53 signaling pathway (AID 651743; active means well fitted activation curve with a large enough effect in the signal ratio, not every such curve was filed as active; the % refers to the signal ratio; further: series mostly up to about 92 µM; % of control where 0% means no effect). The settings on record: HCT-116 p53RE-bla, beta-lactamase FRET ratio, 16 h; activation: stronger effect = higher value. The procedure, abridged:
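Agonist-mode quantitative HTS in HCT-116 cells carrying a p53-response-element beta-lactamase reporter; 16 h compound treatment at 37 C, then FRET substrate loading for 2 h at room temperature and fluorescence read.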

Test [11] in a line: qHTS assay for small molecule activators of the nuclear factor-kappa B (NF-kB) signaling pathway (AID 651749; active means well fitted activation curve with a large enough effect in the signal ratio; the % refers to the signal ratio; further: series mostly up to about 77 µM; % of control where 0% means no effect). The settings on record: NF-kB-bla ME-180 cells, beta-lactamase FRET ratio, 16 h; activation: stronger effect = higher value. The procedure, abridged:
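Human ME-180 cervical cells with an NF-kB-bla construct; compounds added via 23 nL pin transfer, DMSO as vehicle; incubation 16 hr. Reporter activity measured by FRET disruption.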

Test [12] concerns the target Peroxisome proliferator-activated receptor alpha (Homo sapiens) (UniProt Q07869). Briefly: qHTS assay for small molecule agonists of the peroxisome proliferator-activated receptor alpha (PPARalpha) signaling pathway (AID 651778; active means well fitted curve in the direction sought with a large enough effect; an effect the other way counts as inactive or inconclusive; further: % of control where 0% means no effect). The settings on record: PathHunter PPARalpha complementation, chemiluminescence, 6 h; max response: stronger effect = higher value. The procedure, abridged:
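Cells plated at 2,000/well and held overnight at 37 C, 5% CO2, then compound added by pin tool for 6 hr; after PathHunter detection reagent and 60 min at room temperature, chemiluminescence from enzyme complementation was read.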

Test [13] is described as follows: qHTS assay for small molecule agonists of the antioxidant response element (ARE) signaling pathway measured by Nrf2-dependant transcriptional activity (AID 720636; active means well fitted curve in the direction sought with a large enough effect in the repeat runs; an effect the other way counts as inactive or inconclusive;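 further: HepG2 cells with an ARE-driven luciferase reporter; % of control where 0% means no effect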). The procedure, abridged:
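ONE-Glo luminescence, read 30 min after reagent addition at room temperature, reflected ARE reporter activity in HepG2 cells that had been incubated with compound for 16 hr at 37 C in 1% dialyzed FBS.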

Test [14] in a line: qHTS assay for small molecule agonists of the antioxidant response element (ARE) signaling pathway measured by Nrf2-dependant transcriptional activity - cell viability counter screen (AID 720653; active means well fitted curve in the direction sought with a large enough effect in the repeat runs; an effect the other way counts as inactive or inconclusive; further: on the % scale 0 is the no-effect control and ±100 the full control effect). The settings on record: ARE-bla HepG2 viability, CellTiter-Glo ATP luminescence, 16 h; max response: stronger effect = lower value. The procedure, abridged: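 ARE-bla HepG2 cells (2,000/well) rested 5 hrs at 37C/5% CO2, then exposed to compounds in DMSO for 16 hrs. Viability was read in the same wells as intracellular ATP by luminescence, 30 min at room temperature after reagent addition.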

Test [15] in a line: qHTS assay for cell viability of HEK293 cells (AID 743288; active means well fitted curve in the direction sought with a large enough effect; an effect the other way counts as inactive or inconclusive; further: on the % scale 0 is the no-effect control and ±100 the full control effect; nearly all actives have a fitted effect of over 50% in size). As to conditions: ATP luminescence (CellTiter-Glo), 18 h; max response: stronger effect = lower value. The procedure, abridged:
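HEK293, 18 h, 37 C, ATP luminescence. Cells at 2,000/well were allowed at least 5 h to settle before dosing; CellTiter-Glo developed 30 min at RT.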

Test [16] in a line: qHTS assay for cell viability of the p53RE-bla HCT-116 cell line (AID 743292; active means well fitted curve in the direction sought with a large enough effect; an effect the other way counts as inactive or inconclusive; further: on the % scale 0 is the no-effect control and ±100 the full control effect; nearly all actives have a fitted effect of over 55% in size). The method in brief: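 After plating at 4,000 cells per well and a 5 h rest at 37 C, HCT-116 cells carrying p53RE-bla received test chemicals in DMSO. Sixteen hours later at 37 C, CellTiter-Glo was added and luminescence recorded following 30 min at room temperature.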
For test [17], the target named is Nuclear receptor subfamily 1 group I member 2 (Rattus norvegicus) (UniProt Q9R1A7). Kind of test: qHTS assay for small molecule activators of the rat pregnane X receptor (rPXR) signaling pathway (AID 651751; call rule not given here; further: 0% is about no effect). As to conditions: rPXR reporter cells, luciferase (One-Glo), 24 h.
Test [18] can be described thus: qHTS assay for environmental chemicals that activate the Aryl hydrocarbon Receptor (AhR) signaling pathway (AID 651777; active means well fitted curve in the direction sought with a large enough effect; an effect the other way counts as inactive or inconclusive; further: % of control where 0% means no effect; nearly all actives have a fitted effect of over 15% in size). As to conditions: 1A2-DRE human hepatoma cells, luciferase, 24 h; activation: stronger effect = higher value. The procedure, abridged:
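Following a 24 hr incubation with test chemicals at 37 C and 5% CO2, 1A2-DRE human hepatoma cells received One-Glo reagent; after 30 min at room temperature, luciferase output reflected CYP1A2 induction via AhR.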

The target of test [19] is Glucocorticoid receptor (Homo sapiens) (UniProt P04150). Kind of test: qHTS assay for small molecule agonists of glucocorticoid receptor signaling (AID 588532; active means well fitted curve in the direction sought with a large enough effect in the signal ratio, with a control signal flat; the % refers to the signal ratio;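 further: 100% = dexamethasone at 0.1 µM and 0% = DMSO only wells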). The settings on record: HeLa MMTV-bla, beta-lactamase ratio, agonist, 18 h; activation: stronger effect = higher value, percent of dexamethasone control, DMSO zero. The method in brief:
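Titration series, up to 92 uM, applied to GRE-bla HeLa cells for 18 h at 37 C. Detection by CCF4 FRET substrate after 2 h at RT.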

In test [20] the target is Thyroid hormone receptor beta (Homo sapiens) (UniProt P10828). Kind of test: qHTS assay for small molecule agonists of thyroid hormone receptor beta signaling (AID 588545).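 Further: 0% = DMSO only and 100% = 10 nM T3.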 The procedure, abridged: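 Efficacy and EC50 values derive from Hill fits of qHTS titration data, normalized to 10 nM T3 and DMSO-only wells. HEK 293 reporter cells were stimulated for 18 hrs at 37 C, with beta-lactamase activity measured by CCF4 fluorescence.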
Thyroid hormone receptor beta (Homo sapiens), sequence (P10828 whole entry, looked up): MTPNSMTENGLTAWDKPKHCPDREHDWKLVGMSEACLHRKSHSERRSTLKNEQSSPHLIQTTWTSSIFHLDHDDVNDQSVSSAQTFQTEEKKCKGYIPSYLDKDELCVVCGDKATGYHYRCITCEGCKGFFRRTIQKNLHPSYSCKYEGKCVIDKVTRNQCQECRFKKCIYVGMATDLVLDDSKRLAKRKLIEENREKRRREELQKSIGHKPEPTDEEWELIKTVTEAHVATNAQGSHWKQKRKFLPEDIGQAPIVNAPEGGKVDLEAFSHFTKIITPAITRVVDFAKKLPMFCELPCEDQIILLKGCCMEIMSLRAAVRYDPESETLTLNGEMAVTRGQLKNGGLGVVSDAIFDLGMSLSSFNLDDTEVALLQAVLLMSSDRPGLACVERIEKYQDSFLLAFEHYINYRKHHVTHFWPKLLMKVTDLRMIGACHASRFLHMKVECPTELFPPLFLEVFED

Bile acid receptor (Homo sapiens), sequence (Q96RI1 whole entry, looked up): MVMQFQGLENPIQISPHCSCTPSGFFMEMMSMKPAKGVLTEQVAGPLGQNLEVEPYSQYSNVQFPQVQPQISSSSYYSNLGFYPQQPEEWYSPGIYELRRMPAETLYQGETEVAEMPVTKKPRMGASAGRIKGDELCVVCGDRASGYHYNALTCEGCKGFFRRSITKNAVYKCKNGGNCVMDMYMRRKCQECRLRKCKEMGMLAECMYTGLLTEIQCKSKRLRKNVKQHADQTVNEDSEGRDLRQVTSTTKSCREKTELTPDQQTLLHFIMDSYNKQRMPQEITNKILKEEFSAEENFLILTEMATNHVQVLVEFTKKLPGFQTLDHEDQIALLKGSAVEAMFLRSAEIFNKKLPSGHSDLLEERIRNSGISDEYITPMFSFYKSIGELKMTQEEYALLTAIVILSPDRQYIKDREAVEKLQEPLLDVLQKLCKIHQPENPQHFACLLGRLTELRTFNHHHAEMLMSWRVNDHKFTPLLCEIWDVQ
Peroxisome proliferator-activated receptor alpha (Homo sapiens), sequence (Q07869 whole entry, looked up): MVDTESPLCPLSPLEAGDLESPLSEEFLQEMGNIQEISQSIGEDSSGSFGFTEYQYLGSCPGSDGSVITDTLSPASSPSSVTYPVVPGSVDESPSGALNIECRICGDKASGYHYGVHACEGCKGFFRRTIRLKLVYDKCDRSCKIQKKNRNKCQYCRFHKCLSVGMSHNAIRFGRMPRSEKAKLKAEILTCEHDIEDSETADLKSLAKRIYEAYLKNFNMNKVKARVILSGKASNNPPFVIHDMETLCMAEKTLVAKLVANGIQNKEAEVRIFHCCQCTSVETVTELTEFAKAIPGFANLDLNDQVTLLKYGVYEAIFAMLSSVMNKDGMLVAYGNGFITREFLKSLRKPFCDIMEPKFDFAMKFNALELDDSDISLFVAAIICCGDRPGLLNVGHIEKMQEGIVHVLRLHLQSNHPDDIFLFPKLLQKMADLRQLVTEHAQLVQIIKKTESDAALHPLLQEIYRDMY
Retinoic acid receptor RXR-alpha (Homo sapiens), sequence (P19793 whole entry, looked up): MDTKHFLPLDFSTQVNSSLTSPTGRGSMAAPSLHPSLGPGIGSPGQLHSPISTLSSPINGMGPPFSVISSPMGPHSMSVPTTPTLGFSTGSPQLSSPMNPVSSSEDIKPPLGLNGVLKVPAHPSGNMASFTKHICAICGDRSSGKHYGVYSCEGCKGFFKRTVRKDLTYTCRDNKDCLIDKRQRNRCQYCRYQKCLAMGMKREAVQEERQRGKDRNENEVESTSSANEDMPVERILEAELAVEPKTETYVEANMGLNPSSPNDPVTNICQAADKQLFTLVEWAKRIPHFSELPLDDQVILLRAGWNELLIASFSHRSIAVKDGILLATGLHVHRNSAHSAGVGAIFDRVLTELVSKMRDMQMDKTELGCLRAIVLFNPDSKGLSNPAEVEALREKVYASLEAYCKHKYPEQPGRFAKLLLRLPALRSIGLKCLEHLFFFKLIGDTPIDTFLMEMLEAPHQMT
Nuclear receptor subfamily 1 group I member 2 (Rattus norvegicus), sequence (Q9R1A7 whole entry, looked up): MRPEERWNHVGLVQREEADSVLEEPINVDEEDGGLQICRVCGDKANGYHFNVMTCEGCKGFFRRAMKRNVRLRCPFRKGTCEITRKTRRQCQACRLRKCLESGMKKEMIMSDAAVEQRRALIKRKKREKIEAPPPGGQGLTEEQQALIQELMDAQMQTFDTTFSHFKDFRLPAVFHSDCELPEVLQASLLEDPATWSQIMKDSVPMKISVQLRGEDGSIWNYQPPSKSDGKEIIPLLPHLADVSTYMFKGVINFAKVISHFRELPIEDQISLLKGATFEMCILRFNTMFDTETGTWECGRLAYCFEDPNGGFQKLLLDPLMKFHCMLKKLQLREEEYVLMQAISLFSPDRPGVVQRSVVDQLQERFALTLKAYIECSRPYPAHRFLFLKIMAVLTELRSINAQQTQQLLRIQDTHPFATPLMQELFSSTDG
Vitamin D3 receptor (Homo sapiens), sequence (P11473 whole entry, looked up): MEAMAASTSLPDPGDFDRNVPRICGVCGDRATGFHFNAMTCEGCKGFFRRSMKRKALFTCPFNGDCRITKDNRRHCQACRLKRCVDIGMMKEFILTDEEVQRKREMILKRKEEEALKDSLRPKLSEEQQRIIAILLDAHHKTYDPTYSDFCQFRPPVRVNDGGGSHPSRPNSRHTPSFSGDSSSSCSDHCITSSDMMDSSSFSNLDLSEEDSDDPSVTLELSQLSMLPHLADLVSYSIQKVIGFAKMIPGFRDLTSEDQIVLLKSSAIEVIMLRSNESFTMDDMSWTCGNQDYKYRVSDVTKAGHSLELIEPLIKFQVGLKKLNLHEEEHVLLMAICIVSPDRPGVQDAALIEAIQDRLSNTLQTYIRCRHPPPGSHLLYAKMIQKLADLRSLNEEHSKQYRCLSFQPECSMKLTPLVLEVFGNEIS
Peroxisome proliferator-activated receptor delta (Homo sapiens), sequence (Q03181 whole entry, looked up): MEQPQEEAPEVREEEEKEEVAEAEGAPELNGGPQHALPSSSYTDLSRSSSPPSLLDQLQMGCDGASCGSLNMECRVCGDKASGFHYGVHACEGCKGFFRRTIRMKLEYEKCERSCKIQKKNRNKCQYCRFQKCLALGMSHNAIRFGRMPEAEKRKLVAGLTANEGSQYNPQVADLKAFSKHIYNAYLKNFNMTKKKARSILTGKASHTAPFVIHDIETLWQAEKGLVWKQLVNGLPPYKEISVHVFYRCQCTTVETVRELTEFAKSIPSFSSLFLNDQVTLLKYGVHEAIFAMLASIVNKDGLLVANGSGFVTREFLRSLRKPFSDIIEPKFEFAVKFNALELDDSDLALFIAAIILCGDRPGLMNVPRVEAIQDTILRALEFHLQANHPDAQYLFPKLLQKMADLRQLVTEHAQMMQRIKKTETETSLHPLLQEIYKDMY
Glucocorticoid receptor (Homo sapiens), sequence (P04150 whole entry, looked up): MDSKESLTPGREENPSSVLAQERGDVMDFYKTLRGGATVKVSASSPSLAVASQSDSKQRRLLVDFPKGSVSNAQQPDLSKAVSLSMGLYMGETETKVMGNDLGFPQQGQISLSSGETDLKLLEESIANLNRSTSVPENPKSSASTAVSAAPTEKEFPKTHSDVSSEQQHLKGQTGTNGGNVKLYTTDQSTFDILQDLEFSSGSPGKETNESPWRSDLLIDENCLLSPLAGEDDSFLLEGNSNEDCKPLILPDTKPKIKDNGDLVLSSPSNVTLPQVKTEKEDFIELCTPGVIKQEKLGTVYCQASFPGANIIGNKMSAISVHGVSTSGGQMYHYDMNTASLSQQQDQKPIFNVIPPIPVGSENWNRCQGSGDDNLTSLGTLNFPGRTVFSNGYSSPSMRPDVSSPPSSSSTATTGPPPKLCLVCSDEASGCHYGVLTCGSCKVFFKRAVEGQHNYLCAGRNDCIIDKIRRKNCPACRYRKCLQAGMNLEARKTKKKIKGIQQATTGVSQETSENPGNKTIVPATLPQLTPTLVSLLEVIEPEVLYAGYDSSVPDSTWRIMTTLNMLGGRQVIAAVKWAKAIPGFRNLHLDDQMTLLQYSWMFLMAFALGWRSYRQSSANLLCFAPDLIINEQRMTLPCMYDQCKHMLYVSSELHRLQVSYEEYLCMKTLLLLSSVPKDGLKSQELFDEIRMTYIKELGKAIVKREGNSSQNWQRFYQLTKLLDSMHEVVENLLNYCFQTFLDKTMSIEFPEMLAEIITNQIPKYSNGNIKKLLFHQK

In the case of `CCCCCCCCCCCC#N`, the Potency entry in test [1], in [4], in test [9], in test [13] and in test [16] was “inactive” throughout. The activation is -2.48% (inactive) in test [2], 0.106% (inactive) in test [10] and -0.827% (inactive) in test [11]. Besides, the molecule was classed as inactive in test [3] and in [5]. Moreover, the max response is -6.71% in test [6]; 4.86% (inactive) in test [7]; -0.162% (inactive) in test [12]; -0.799% (inactive) in test [14]; -1.15% (inactive) in test [15]; 0.164% (inactive) in test [17]. For the same molecule, the activity change % (negative = inhibition) in test [8] is 16.2% (inactive).

Take `Cc1ccn2nc(S(=O)(=O)Nc3c(F)cccc3F)nc2n1`: the Potency result in [1], in test [4], in test [9], in test [13] and in test [16] was “inactive” throughout. Further, the activation in test [2] is -2.19% (inactive); in test [18] it was -0.461% (inactive). Besides, the result in [3] and in test [5] was inactive. The max response in test [6] was 2.3%; in [7] it was -2.18% (inactive); in test [12] it was 0.276% (inactive); in test [14], 14.2% (inactive); in test [15], -3.63% (inactive); in test [17], -3.4% (inactive).

Turning to `CO/N=C(/C1=NOCCO1)c1ccccc1Oc1ncnc(Oc2ccccc2Cl)c1F`, in [1], the Potency was 35.5 µM (active). The values for the activation in test [2], in [19] and in [11] were 7.75% (inactive), -11.9% (inactive) and 4.67% (inactive), respectively. In addition, the max response is 18.3% (inactive) in test [12], 16.2% (inactive) in test [14] and 6.13% (inactive) in test [15]. For the same molecule, in test [13], the Potency result is “inactive”.

Regarding `O=[N+]([O-])c1ccc2ccc3cccc4ccc1c2c34`, the activation in test [2] was -3.28% (inactive); in [19], -22% (inactive); in test [18], 2.13% (inactive). Also, the result in test [5] was inactive. Moreover, the Potency result in test [20] and in test [16] was “inactive” throughout. The activity change % (negative = inhibition) in test [8] was -20.5% (inactive). The Potency in test [9] was 4.33 µM (active). The max response in test [12] is -0.269% (inactive); in test [14], -9.82% (inactive); in test [15], -25% (inactive); in test [17] it was 3% (inactive).

`CC1(C)[C@H](C(=O)O[C@H](C#N)c2cccc(Oc3ccccc3)c2)[C@@H]1/C=C(\Cl)C(F)(F)F`: the Potency entry in [1], in test [4], in [20], in [13] and in [16] was “inactive” throughout. Further, the activation in test [2] is -0.137% (inactive); in test [19] it was 16% (inactive); in test [10], 1.92% (inactive); in test [11], -0.133% (inactive); in test [18], 0.227% (inactive). For the same molecule, the outcome in [3] and in test [5] was inactive. The max response in [6] is -6.94%; in test [7], -28.2% (inactive); in test [12], -0.66% (inactive); in [14], -24% (inactive); in test [15], -15% (inactive). In addition, the activity change % (negative = inhibition) in test [8] is 3.81% (inactive). Also, the Potency in test [9] is 54.5 µM (active).

Consider `CC(C)N1C(=O)N(c2ccccc2)CSC1=NC(C)(C)C`, for which the activation in test [19] was -1.49% (inactive) and -3.83% (inactive); in test [10], -1.27% (inactive) and 6.3% (inactive); in test [11], 0.243% (inactive) and -2.38% (inactive); in test [18] it was -0.494% (inactive) and 3.86% (inactive). In addition, the molecule was classed as inactive in test [3] and in [5]. For the same molecule, the Potency result in test [4], in test [20], in [13] and in test [16] was “inactive” each time. Further, the max response in test [6] was 0.399%; in test [7], -33.9% (inactive); in test [12], 0.0616% (inactive) and 14.7% (inactive); in test [14], 13.9% (inactive) and -6.65% (inactive); in [15], -17.9% (inactive); in [17], 13.3% (inactive) and 1.8% (inactive). In addition, the Potency in [9] was 68.6 µM (active) and 61.1 µM (active).
